Rows were chosen to be rich in hits. Some 4.5% of all compounds tested hit in one or more screens of this group.
ZTA counter – counter-screen for EBNA-1 inhibitors: inhibitors of Epstein-Barr virus ZTA; inhibition, % at 11 µM; ZTA-DNA binding, fluorescence polarization; AID 2234; hit rate 0.15% among 320,000; P03206; in the data active = inhibition above about 33%
dFosB activator – activators of delta FosB homodimer, primary screen, biochemical, fluorescence polarization, TAMRA-CDK5 oligo, single point. purified delta FosB; percent of positive-control signal above neutral wells. activation, % at 25 µM. hit rate 0.99% among 340,000. AID 493131, 2011;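 active = mean activation above about 17%, with every replicate also reaching it, limit read from the data, passing the limit was not always enough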
Target sequence (P13346 whole entry, looked up): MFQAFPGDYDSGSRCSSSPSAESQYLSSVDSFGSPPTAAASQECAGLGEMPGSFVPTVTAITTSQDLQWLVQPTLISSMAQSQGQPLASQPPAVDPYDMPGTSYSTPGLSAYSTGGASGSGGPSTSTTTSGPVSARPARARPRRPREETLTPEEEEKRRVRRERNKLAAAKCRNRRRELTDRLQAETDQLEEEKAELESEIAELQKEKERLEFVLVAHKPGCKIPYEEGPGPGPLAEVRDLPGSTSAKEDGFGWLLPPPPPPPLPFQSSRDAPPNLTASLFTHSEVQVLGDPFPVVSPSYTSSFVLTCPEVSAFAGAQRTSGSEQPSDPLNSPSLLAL
TPT1 inh – Candida albicans TPT1 enzyme inhibitors, primary screen, biochemical, fluorescence polarization | tRNA 2'-phosphotransferase TPT1 (Candida albicans SC5314) | hit rate 0.81% among 300,000 | AID 1962, 2009 | inhibition, % at 5 µM | recombinant caTPT1, FP RNA substrate dephosphorylation;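 active = inhibition above the mean of all tested compounds plus 3 SD, set per screening campaign, cut at about 24% in these data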;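 also: plate controls were DMSO alone for no effect and ferristatin control at 100 nM for full effect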
GRIN3A LBD mod – binders of NR3A ligand-binding domain, primary screen, biophysical, differential scanning fluorimetry, uHTS; Glutamate receptor ionotropic, NMDA 3A (GRIN3A) ligand-binding domain; NR3A LBD differential scanning fluorimetry, Tm shift; 0% = protein alone, 100% = glycine-bound protein; Tm shift relative to glycine control, % at 25 µM; hit rate 2.5% among 340,000; AID 1259313, 2017;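 active = melting temperature shift of at least 10% of the positive control shift, at one fixed dose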
EBNA-1 inh – EBNA-1 DNA-binding inhibitors, primary screen, biochemical, fluorescence polarization. inhibition, % at 14.8 µM. hit rate 0.34% among 300,000. AID 1950, 2009; in the data active = inhibition above about 28%
Rpn11 inh – Rpn11 (PSMD14) deubiquitinase inhibitors, primary screen, biochemical, fluorescence polarization, uHTS; hit rate 0.59% among 360,000; 26S proteasome non-ATPase regulatory subunit 14 (Homo sapiens), O00487; inhibition, % at 20 µM; human 26S proteasome, Ub4-pepOG fluorescence polarization; 20S core pre-blocked with epoxomicin;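 active = inhibition at 20 µM, scaled to each plate's controls, above about 33%, limit read from the data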
An asterisk follows results filed as active; · = no result shown.

SMILES	ZTA counter	dFosB activator	TPT1 inh	GRIN3A LBD mod	EBNA-1 inh	Rpn11 inh
CC(C)CCCCCCCCCCCCC(=O)NCC(=O)NC1C(C)OC(Nc2ncnc3nc[nH]c23)C(O)C1O (stereo not given)	·	67.6*	·	-4.1	·	2.2
Nc1nonc1-n1nnc(C(=O)N/N=C/c2ccoc2)c1CSc1ccc(Cl)cc1	-1.8	-1.7	-0.5	34.7*	-13.5	-3.7
COc1ccc(NC(=O)Cn2nnc(C(=O)NCCc3ccccc3)c2N)c(OC)c1	-13.9	9.5	1.9	-0.8	-13.4	18.2
CN(Cc1c(C(=O)N/N=C/c2cccs2)nnn1-c1nonc1N)c1ccccc1	9.0	-0.7	1.9	16.2*	-11.0	4.9
NS(=O)(=O)c1ccc(Nc2ccc3cc(S(=O)(=O)N4CCCCC4)ccc3n2)cc1	-10.7	-15.8	4.2	36.8*	-16.6	-2.1
Cc1ccc(-c2csc(N(CCO)CCCn3c(C(F)(F)F)nc4cc(C(F)(F)F)ccc43)n2)cc1	12.7	-8.5	2.8	18.6*	0.2	12.1
Cc1ccccc1NC(=O)Cc1nc(COC(=O)c2ccc(Cl)nc2)cs1	-5.7	-10.4	-0.3	1.2	-7.4	1.4
O=C(N/N=C/C(Cl)=C\c1ccccc1)c1cccs1	-3.9	-21.9	-3.0	13.2*	-13.0	-2.1
CC(=O)Nc1ccc(NC(=O)C(C)OC(=O)/C(C#N)=C/c2ccc(N(C)C)cc2)cc1 (stereo not given)	-6.5	36.3*	-77.8	-0.6	26.3	3.4
COc1ccc(NC(=O)c2c(N)no[n+]2[O-])cc1	7.1	20.5*	-0.3	-2.9	-3.5	-12.3
COc1cc(NS(=O)(=O)c2ccc(NC(=S)NC(=O)c3cccs3)cc2)nc(OC)n1	-0.1	-3.7	1.3	-3.3	1.9	0.3
Cc1oc(-c2cccc3ccccc23)nc1CN1CCC[C@H]1CO	15.7	-7.4	0.5	-0.9	6.4	3.3
Cc1c(Cl)cccc1NC(=S)NC1CCCC1	-8.5	1.5	-1.3	5.8	-10.8	2.7
COc1cc(NC(=O)c2ccc([N+](=O)[O-])o2)ccc1NC(=O)c1cccs1	0.4	-0.4	-1.6	24.4*	-5.8	-8.5
CCOC(=O)c1cn(CC)c2cc(Cl)c([N+](=O)[O-])cc2c1=O	-8.0	0.2	0.2	11.6*	3.4	-6.2
CCCC(NC(=O)C(C)N1CCN(S(=O)(=O)c2ccccc2)CC1)c1ccccc1 (stereo not given)	-2.7	-10.0	·	0.1	·	-3.2
CC1OC(c2ccccc2)OC2COC(c3ccccc3)OC12 (stereo not given)	·	-6.7	·	-0.8	·	-5.1
Cn1c(NCC2CCCCC2)nc2cc(-c3ccsc3)sc2c1=O	·	·	·	·	·	-5.9
COc1ccc(C(=O)Nc2ccc(S(=O)(=O)N3CCN(C)CC3)cc2)cc1	8.5	-7.8	-1.0	-0.1	10.3	6.0
COc1ccccc1OCCCCn1ncc2ccc(OC)c(OC)c2c1=O	-11.8	7.1	-4.1	-1.3	10.4	1.7
S=C(Nc1ccccc1)Nc1cccc(Br)c1	-3.8	-6.5	1.5	16.2*	-3.8	-2.5
CCn1nc(C(=O)OCC(=O)N2CC(=O)Nc3ccccc32)c2ccccc2c1=O	-2.9	-6.5	0.5	-1.0	-7.0	9.9
Cc1cccc(C)c1NC(=O)COC(=O)c1c2c(nc3ccccc13)/C(=C\c1ccc3c(c1)OCO3)CCC2	3.8	-10.5	-63.5	7.4	6.5	-218.5
CN(C)Cc1c(C(=O)N/N=C/c2cccc(OCc3ccc(F)cc3)c2)nnn1-c1nonc1N	-1.3	-0.4	2.0	2.7	-9.2	-1.4
O=C(NC(=S)Nc1cccc2c(O)cccc12)c1ccccc1[N+](=O)[O-]	1.2	-5.7	-0.9	33.6*	-1.0	-9.5
Cc1cc(Cl)ccc1NC(=O)C(=O)N/N=C/c1ccc2c(c1)OCO2	8.9	-3.6	1.3	-1.3	9.2	-1.6
COc1ccc(NC(=O)O/N=C/c2ccc(N(C)C)cc2)cc1	12.5	-1.9	-0.3	5.2	2.5	3.7
CN(CC(=O)Nc1ccc(Cl)cc1)S(=O)(=O)c1ccc2c(c1)n(C)c(=O)c(=O)n2C	-24.4	12.5	-3.9	1.7	-10.5	-0.4
O=C(O)c1cc(Cl)c2c(c1)OCO2	7.4	-4.1	1.9	0.5	4.3	-1.4

Screening data: PubChem BioAssay, several laboratories
